TROY NFkB inh: inhibitors of TROY-driven NF-kB signaling, primary screen, Q293 LMP1-TROYcd cells, NF-kB luciferase, uHTS; 0.98% of 360,000 active; Q293 LMP1-TROYcd NF-kB luciferase reporter, 4 h; inhibition, % at 10 µM;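 active = compounds whose plate-normalised and pattern-corrected inhibition of the luciferase reporter signal at the single screening dose is 50% or more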
LMP1 NFkB inh: EBV LMP1-driven NF-kappaB luciferase reporter inhibitors, primary screen, cell-based, luminescence, single point. LMP1-induced NF-kappaB luciferase reporter cells. AID 504558, 2011. 0.69% of 350,000 active. inhibition, % at 12.5 µM; in the data active = inhibition above about 41%;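 note: 0% = neutral control wells and 100% = reference inhibitor control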
TRPM1 prom inh: inhibitors of MITF-dependent TRPM1 promoter reporter, primary screen, cell-based, SK-MEL-5, single point, luciferase. SK-MEL-5 TRPM1 promoter luciferase, 24 h. inhibition, % at 12.5 µM. 0.83% of 330,000 active;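 active = mean inhibition across replicates of 60% or more, whatever share of single replicates reaches that level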
TWEAK-Fn14 inh: inhibitors of TWEAK-Fn14 signaling, primary screen, luciferase reporter cells, uHTS | TWEAK-stimulated Fn14 reporter cells, luciferase luminescence, 8 h | inhibition, % at 10 µM | 2% of 360,000 active; in the data active = inhibition above about 50%
Peg3 promoter: Peg3 promoter-driven luciferase inhibitors, primary screen, cell-based, HeLa, luciferase luminescence; 1.7% of 360,000 active; HeLa PEG-Prom luciferase reporter, overnight; inhibition, % at 20 µM;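 active = inhibition of at least 50% at 20 µM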
HIF-2a block: HIF-2a reporter inhibitors, primary screen, luminescence, 786-0 RCC cells. 786-0 RCC cells HIF-2a reporter, luciferase luminescence, overnight. inhibition, % at 18.8 µM. 0.72% of 360,000 active. AID 624352, 2012;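 active = inhibition of the luminescence signal of 40% or more relative to plate controls, in a single-dose primary screen at 18.75 µM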
* marks the source's active call; other numbers are inactive results; · = no result shown; ! = not confirmed by another sample. This is a sample that favours compounds with a hit; in the whole collection about 4% have one here.

SMILES	TROY NFkB inh	LMP1 NFkB inh	TRPM1 prom inh	TWEAK-Fn14 inh	Peg3 promoter	HIF-2a block
CN(CC(=O)Nc1ccccc1C(F)(F)F)C(=O)C1=COCCO1	-17	4	-4	6	-13	-4
Cc1ccc(C(=O)Cn2c(=N)n(CCN3CCOCC3)c3ccccc32)cc1	9	-4	7	0	-23	-62
CC(C)c1nc(SCC(=O)Nc2cccc3ccccc23)n[nH]1	6	-3	22	30	6	14
FC(F)(F)c1cccc(CC2CN(Cc3ccccc3)Cc3ccccc3N2c2cc(Cl)cc(Cl)c2)c1 (stereo not given)	35	-5	·	91*	-4	8
CCNC(=S)Nc1cc(OC)c(NC(=O)c2ccco2)cc1OC	-5	-7	-10	16	12	11
Cc1nc(-[n+]2nc(-c3ccncc3)nn2-c2ccccc2)sc1C	-35	·	·	-10	2	-112
N#Cc1ccccc1S(=O)(=O)N1CCN(CC(=O)Nc2ccccc2C(=O)NC2CC2)CC1	-6	-2	-13	-14	2	2
O=C(NC12CC3CC(CC(C3)C1)C2)c1ccc(-c2cccc(Cl)c2)o1	73*	-68	-46	68*	-298	-159
O=C(CN1C(=O)CCOc2ccccc21)Nc1ccc(Cl)c(S(=O)(=O)N2CCOCC2)c1	-2	42*	4	-17	-6	14
Cc1nn(-c2ccccc2)c(C)c1/C=N/NC(=O)c1cc(-c2ccc(Br)s2)[nH]n1	13	15	6	69*	37	-54
Cc1cc(C(=O)N/N=C/c2cccc3ccccc23)c(C)o1	-53	-9	-54	-7	-188	-161
COc1ccc(OC)c(-c2cc(C(=O)N/N=C/c3ccc(F)cc3)c3ccccc3n2)c1	-10	·	·	1	18	20
COC(=O)c1ccc(CSc2nnc(-c3c[nH]c4ccccc34)n2C)o1	-9	-5	-3	-1	0	-10
COc1ccc(CN(C)S(=O)(=O)c2nnc(NC(=O)c3cccc(OC)c3)s2)cc1	20	-4	8	-18	29	-2
Cc1nn(Cc2ccccc2Cl)c(C)c1C(=O)NCC(c1cccs1)N1CCOCC1 (stereo not given)	-26	3	-11	-3	8	1
O=C(CCCCn1c(=O)[nH]c2ccccc2c1=O)N1CCN(c2cccc(C(F)(F)F)c2)CC1	33	7	5	37	34	24
COc1ccc(/C=C/C(=O)OCC(=O)NC2CCCC2)cc1OC	-2	-2	-4	-2	3	9
CCN(CC)C(=O)c1ccc(/C=C/c2c[nH]c3ccccc23)[n+](C)c1	8	5	10	-1	3	15
COC(=O)c1ccc(N2CCN(C)CC2)c(NC(=O)c2sc3ccccc3c2Cl)c1	-29	-25	0	-47	110*	-28
c1ccc(-c2nc(-c3nccc4ccccc34)oc2-c2ccccc2)cc1	60*	1	-115	73*	-198	-232
Cc1cccc(C(=O)Nc2ccc3c(c2)ncn3C)c1	-25	-23	-121	17	-237	-221
COc1ccccc1-c1cnc(C(O)c2ccc(F)cc2C)[nH]1 (stereo not given)	7	·	·	7	11	4
Cc1ccc(-c2csc3ncnc(SCC(N)=O)c23)cc1	35	4	-8	2	19	11
CCn1c(C)cc(C=C2C(=O)c3ccccc3C2=O)c1C	31	-14	-5	54*	-141	-266
COc1cc(/C=N/NC(=O)CCn2cnc(-c3ccccc3)c2-c2ccccc2)ccc1O	5	15	2	29	53*	20
SMILES	TROY NFkB inh	LMP1 NFkB inh	TRPM1 prom inh	TWEAK-Fn14 inh	Peg3 promoter	HIF-2a block
CCN(CC)CCNC(=O)c1ccc(N2CCCCC2)c(NS(=O)(=O)c2ccc(C)cc2)c1	·	-3	-8	16	33	-7
Nc1ccc(-c2nc3ccc(N)cc3s2)cc1	28	12	-2	74*	-50	-13
Nc1ccc2nc(CCc3ccccc3)[nH]c2c1	-29	59*	-10	-10	-113	-100
COc1ccc(C2=NN(CN3C(=O)C(=O)c4ccccc43)C(c3cccc([N+](=O)[O-])c3)C2)cc1 (stereo not given)	-42	-4	-5	0	-46	-73
O=C(Nc1cccc(-c2nc3ccccc3s2)c1)c1ccc2c(c1)OCO2	-22	-1	-7	16	-92	-109
CCOc1ccccc1/C=N/n1nnnc1N	-10	9	-6	74*	15	15
COc1ccccc1N1CCN(CCCNC(=O)Nc2ccccc2C)CC1	6	-4	2	16	10	0
COC(=O)c1ccc(-c2nc(-c3cccs3)no2)cc1	64*	24	·	92*	5	26
O=C(c1cc2nc(-c3ccco3)cc(C(F)(F)F)n2n1)N1CCN(c2ccccn2)CC1	-2	10	9	51*	3	-5
Cc1ccccc1CC(=O)NCc1cccnc1	13	67*	-5	-14	-12	1
COC1=CC(=O)c2ccccc2C1=O	-6	-10	102*	21	24	29
CNC(=O)C1=NCCCc2cc(OC)c(OC)cc21	29	64*	10	13	-2	6
COc1ccc(C=CC(=O)c2ccc3cc(OC)c(OC)cc3c2)cc1OC	36	32	·	67*	92*	3
Cc1cccc(C(=O)OCC(=O)Nc2c(C)nn(-c3ccccc3)c2C)c1O	-7	3	-9	-3	3	10
CC1(C(=O)NS(=O)(=O)c2ccc(Br)cc2)CCN1C(=O)c1cccc(F)c1 (stereo not given)	8	·	·	4	2	5
CN(CC(=O)NCCCN1CCOCC1)S(=O)(=O)c1ccc(Br)cc1	·	0	3	63*	14	13
O=c1cc(-c2ccc(O)c(O)c2)oc2c1ccc1ccccc12	33	3	-33	8	17	-32
COc1ccc(-c2nn(-c3ccccc3)cc2/C=N/N=C(N)N)cc1OC	25	-1	94*	-1	104*	15
Cc1ccccc1OCc1nnc(SCC(=O)Nc2ccc3nc(SCC(=O)NC(C)(C)C)sc3c2)n1C	·	25	43	89*	43	31
COc1ccc(-c2cn3ccccc3n2)cc1	11	25	-3	51*	-48	-117
COc1ccc(CN2CC[C@@H]3CN(C(C)=O)[C@H](c4ccccc4Br)C[C@@H]32)cc1	1	·	·	3	12	-11

Assay outcomes as filed in PubChem.
